Pf growth 48h: P. falciparum growth inhibition at 48 hours (one generation). P. falciparum luciferase growth in erythrocytes, 48 h. Potency, µM (highest dose often 28.7 µM), without a hit: at the highest dose activity change, negative = inhibition, actives largely listed as inhibitors. hit rate 5.9% among 310,000. AID 504832; further: potency means the concentration at half of the fitted maximal effect; on the % scale 0 is the no-effect control and ±100 the full control effect
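Luciferase-expressing parasites in RBCs, 2% Hct / 0.1% parasitemia final; RPMI 1640 + 0.5% Albumax; 37 C, 5% CO2, one generation; luminescence read-out, lower signal = inhibition.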
Shiga toxin inh: inhibitors of Shiga toxin in Vero cells; inhibition, % at 38.7 µM; hit rate 9.2% among 290,000; Vero cells, Shiga toxin protein synthesis inhibition reporter; AID 2315; in the data active means inhibition mostly above about 28%, no sharp cut-off; inactive means mostly below about 43%; further: 0% is about no effect
Lassa entry inh: inhibitors of Lassa virus binding or cell entry. hit rate 1.2% among 300,000. Potency, µM (series often up to 37.9 µM), inactives show at the highest dose activity change, negative = inhibition, hits mostly inhibitors. Lassa virus pseudotype entry inhibition, cell reporter; calls by dose curve; tested in HEK293 cells; further: potency means the concentration at half of the fitted maximal effect; on the % scale 0 is the no-effect control and ±100 the full control effect; nearly all actives have a fitted effect of over 50% in size
Pf growth 96h: P. falciparum growth inhibition at 96 hour, primary screen for plastid delayed-death inhibitors. P. falciparum luciferase reporter growth, 96 h. Potency, µM (doses to about 28.7 µM), without a hit: top-dose activity change, negative = inhibition, usual class: inhibitors. hit rate 6.9% among 320,000; further: potency means the concentration at half of the fitted maximal effect; on the % scale 0 is the no-effect control and ±100 the full control effect
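P. falciparum expressing integrated firefly luciferase grown in erythrocytes (2% hematocrit, 0.05% parasitemia final) with compounds for 96 hours at 37 C, 5% CO2. Growth inhibition read as loss of luminescence after adding luciferase detection reagent.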
Cycloheximide cs: counter-screen for Shiga toxin inhibitors: cycloheximide protein synthesis inhibition. cell reporter, cycloheximide protein synthesis inhibition counterscreen. max response, %. hit rate 12% among 300,000; in the data active means max response mostly above about 13%, no sharp cut-off; inactive means mostly below about 14%; further: read at 38.3 µM for the half of the compounds with a filed dose; 0% is about no effect
MARV entry inh: inhibitors of Marburg virus binding or cell entry; Marburg virus pseudotyped entry inhibition, cell reporter; Potency, µM (highest dose often 37.8 µM), without a hit: at the highest dose activity change, negative = inhibition, most hits filed as inhibitors; hit rate 1.8% among 300,000; AID 540276; calls by dose curve; tested in HEK293 cells; further: potency means the concentration at half of the fitted maximal effect; on the % scale 0 is the no-effect control and ±100 the full control effect
Active calls of the source: *; u = inconclusive; x = no result given; ! = not active in a repeat; [ ] = another dose, or the depositor's remark. In the library only some 19% were active in any assay of this set; here they are far more common. Unless noted, the call rests on the fitted dose curve; in most records, active means well fitted inhibition curve with a large enough effect; inconclusive means small, poorly fitted or top-dose-only effect, or another doubt; inactive means no such curve, though single readings can be large or run the other way.

SMILES | Pf growth 48h | Shiga toxin inh | Lassa entry inh | Pf growth 96h | Cycloheximide cs | MARV entry inh
O=C(CN1CCN(Cc2ccccc2)CC1)Nc1cccc(S(=O)(=O)N2CCCCCC2)c1 | u | -17 | -22% | -26% | -4 | u
N/C(=N\OC(=O)c1cccc(F)c1)c1ccccc1 | 0% | 93* | 24% | u | 88* | 3%
CC(=O)Nc1ccc(NC(=O)Nc2cccc3ccccc23)cc1 | 20% | -16 | x | 6% | 0 | x
CN1CCC(NC(=O)Nc2cccc(C(F)(F)F)c2)CC1 | 10% | -14 | x | 492% | 2 | x
CC1CC(C)CN(CCC(=O)Nc2ccc(Br)cc2)C1 (stereo not drawn) | -7% | x | -15% | 7.4µM* | -1 | -30%
O=S(=O)(c1ccc(-c2cn3ccccc3n2)cc1)N1CCOCC1 | x | -11 | u | 16% | 7 | 24%
c1ccc2oc(-c3[nH]ncc3CN3CCC(N4CCSCC4)CC3)cc2c1 | 6% | -9 | 0% | 47% | -1 | u
COc1cccc(/C=C/C(=O)c2ccc(C)c([N+](=O)[O-])c2)c1 | -3% | 12 | 0% | -3% | 5 | u
CCOC(=O)CN(C(=O)CSc1nnc(-c2ccncc2)n1CCCN(C)C)c1ccccc1 | -2% | 17 | 9% | u | -4 | -1%
CN1CCC(OC(=O)c2ccc(Cl)cc2Cl)CC1 | 9% | 6 | x | 7.4µM* | 12 | x
CC(C)C(c1nnnn1Cc1ccccc1)N(CCCO)Cc1cc2cc3c(cc2[nH]c1=O)OCO3 (stereo not drawn) | 7.4µM* | -5 | 6% | 45% | -3 | -29%
Cc1nc2ccc(NC(=O)c3cc(Cl)ccn3)cc2s1 | 50% | 82* | u | 179% | 62* | u
C/C(=N\N=c1/sc2ccccc2n1C)c1ccccn1 | 138% | 69* | x | 103% | 78* | x
COc1cc(C(=O)Nc2ccc3nc4n(c(=O)c3c2)CCCCC4)cc(OC)c1OC | -8% | 28 | -12%[46.1 µM] | 2.6µM* | 14 | -15%[46.1 µM]
COc1ccc(-n2c(C)nc3sc4c(c3c2=O)CCC4)cc1 | 14% | -23 | -14% | 4.7µM* | 2 | -10%[46.1 µM]
Clc1ccc(-c2nnc(SCc3nc4ccccc4[nH]3)o2)c(Cl)c1 | 4% | 32 | 6% | -13% | 17* | -19%
COc1ccc(NC(=O)C(OC(=O)c2cnc(C)cn2)c2ccccc2)cc1Cl (stereo not drawn) | 19% | x | 13% | 66% | x | 15%
CCCOc1ccc(N2C(=O)CC(N(CCc3ccc(OC)cc3)C(=O)c3cccc(F)c3)C2=O)cc1 (stereo not drawn) | u | -8 | u | -9% | -2 | u
CC[C@H]1OC(=O)[C@H](C)[C@@H](O[C@H]2C[C@@](C)(OC)[C@@H](O)[C@H](C)O2)[C@H](C)[C@@H](O[C@@H]2O[C@H](C)C[C@H](N(C)C)[C@H]2O)[C@](C)(O)C[C@@H](C)CN(C)[C@H](C)[C@@H](O)[C@]1(C)O | 13µM* | x | x | 0.13µM* | x | x
CCNC(=O)CCCN1C(=O)CCn2nc(-c3cccn3C)cc21 | x | x | 26%[46.1 µM] | x | x | x
O=S(=O)(Nc1ccc(-c2cnco2)cc1)c1ccccc1 | -11% | -7 | x | u | 1 | x
CC(=O)Nc1ccc(NC(=O)C(C)Oc2ccccc2F)cc1 (stereo not drawn) | -23% | 18 | -1% | 19% | 10 | 6%
CC1CCN(C(C)C(=O)Nc2ccccc2-c2ccccc2)CC1 (stereo not drawn) | 0% | -13 | -4% | 1% | -3 | 12µM*
Cn1c(SCC(=O)NNC(=S)Nc2ccccc2)nnc1-c1ccncc1 | 25% | 8 | x | -13% | -2 | x
O=C(CCSc1ccccc1)N1CCN(c2ccccc2)CC1 | 75% | 90* | -19%[46.1 µM] | u | 39* | 7%[46.1 µM]
SMILES | Pf growth 48h | Shiga toxin inh | Lassa entry inh | Pf growth 96h | Cycloheximide cs | MARV entry inh
CNS(=O)(=O)c1ccc(OC)c(-c2nnc3c4ccccc4c(C)nn23)c1 | u | -9 | -11%[46.1 µM] | u | -5 | 0%[46.1 µM]
CCOC(=O)C1CCCN(C(=O)CN2C(=O)/C(=C/c3ccc(OC)cc3)Oc3ccccc32)C1 (stereo not drawn) | u | 29* | u | -17% | 9 | u
CCOc1ccc(S(=O)(=O)N2CCCC(C(=O)NCc3ccccn3)C2)cc1C (stereo not drawn) | -7% | -5 | 11%[46.1 µM] | 20% | -7 | 0%[46.1 µM]
CCc1cccc2c(C(=O)COC(=O)C3=NNC(=O)CC3)c[nH]c12 | 16% | 8 | x | 32% | -3 | x
CCn1cc(C(=O)O)c(=O)c2cc(F)c(N3CCN(S(=O)(=O)c4ccc(NC(=O)OC)cc4)CC3)cc21 | 4.7µM* | -5 | -4% | u | -4 | u
Cc1ccc(-c2sc(-c3cccnc3)nc2CC(=O)O)cc1 | u | -17 | 25% | -19% | -3 | 2%[46.1 µM]
Cc1c(Cl)cccc1NC(=O)Nc1ccccc1C(N)=O | 9% | -14 | x | u | -2 | x
CC(=NCC1CCCO1)c1c(O)n(-c2ccc(Cl)cc2)c(=O)[nH]c1=O (stereo not drawn) | -26% | 15 | u | x | 1 | 3%
CCN(CC)CCNC(=O)c1ccc(NC(=O)c2cn(-c3ccc(F)cc3)nc2-c2cccc(OC)c2)cc1 | 1.9µM* | 3 | u | 1µM* | -2 | u
CCn1c(SCc2nc3ccccc3s2)nnc1-c1cccs1 | -18% | 59* | u | 10µM* | 59* | 7%
O=C(COc1ccc(Cl)cc1)Nc1ccc(O)c(-c2nc3ccccc3s2)c1 | x | x | -2%[46.1 µM] | x | x | x
Cc1cc(C)n(-c2cccc(F)n2)n1 | 4% | -15 | 0% | 19% | -2 | -5%[46.1 µM]
COC(=O)[C@@]1(Cc2ccc(F)cc2)[C@H]2c3cc(C(=O)N(C)C)n(Cc4c(CO)[nH]cc(C)c4=O)c3C[C@H]2CN1C(=O)c1ccccc1 | 1.3µM* | 15 | u | 1.9µM* | 14 | -22%
COc1ccccc1C(=O)Nc1ccc2c(c1)CN(C(=O)CSC)CC2 | 39% | 27 | -19%[46.1 µM] | u | 9 | u
CC(C)(C)c1ccc(C(=O)N2CCC(=O)N(C(COCc3ccccc3)Cc3ccccc3)CC2)cc1 (stereo not drawn) | 9.3µM* | 2 | 8.2µM* | 12µM* | -2 | u
COc1ccc(CN(C)C(=O)CCl)cc1 | 13µM* | -10 | x | 10µM* | 13 | x
COC(=O)/C(=C1/Oc2ccc(C)cc2S1)C(F)(F)F | 36% | 57* | 19% | u | 25* | 9%
Cc1ccc(C)c(N2CCN(C(=O)CCCCCn3c(=O)[nH]c4ccccc4c3=O)CC2)c1 | x | x | -7%[46.1 µM] | x | x | x
COc1ccc2c(c1)S(=O)(=O)c1ccccc1N2 | 14% | -4 | 28%[46.1 µM] | 30% | -2 | 8%[46.1 µM]
CCOC(=O)CN(C(=O)CSc1nnc(CNc2ccc(F)cc2)o1)c1ccccc1 | -24% | -6 | u | 0% | 22* | -19%[46.1 µM]
COc1ccc(C(=O)NNC(=O)Cc2ccc(-c3ccccc3)cc2)cc1OC | 0% | 0 | -4% | 90% | 6 | -14%
COc1ccc(NC(=O)c2ccc(Cl)nc2)cc1S(=O)(=O)N1CCOCC1 | u | x | x | 12µM* | x | x
COc1ccc(Cn2ccnc2SCC(=O)NC2CCCCC2)cc1 | -21% | -3 | u | 0% | -5 | -15%
COc1cc(-c2nc3cnccn3c2Nc2ccccc2)ccc1O | u | 8 | -17% | 5.2µM* | -2 | -30%
Cc1ccccc1Cn1ccc(NC(=O)CCSc2nc(-c3ccco3)cc(C(F)(F)F)n2)n1 | -24% | 1 | -27% | x | -1 | 1.1µM*!
Cc1cc(C)cc(NC(=S)NCC2CCN(C(C)c3ccccc3)C2)c1 (stereo not drawn) | u | -9 | -22%[46.1 µM] | 5.2µM* | -5 | u
